Laboratory results published in PubChem BioAssay AID1159580 (chemical genetic matrix, 2015).
The campaign covered roughly 5,500 compounds. About 2,000 (36%) were called active. Roughly 18% stayed inconclusive and do not appear here. Rule as the data show it: active = normalized growth mostly below about 0.91 (no sharp cut-off); inconclusive = no clear call, values can overlap the other calls; inactive = mostly above about 0.92. Some of the results follow.

Assay: chemical genetic growth profiling, strain panel (AID 1159580);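 also: tested at 20 µM; growth read once vehicle control cultures reached saturation at 30 °C; 1 = growth at the plate median or of vehicle wells; lower values mean less growth of the strain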
Details: S. cerevisiae deletion strains, growth OD
[1] = locus YDL101C, strain DUN1, stronger effect = lower value
[2] = locus YHR030C, strain SLT2, stronger effect = lower value
[3] = locus YGR078C, strain PAC10, stronger effect = lower value
[4] = locus YNL322C, strain KRE1, stronger effect = lower value

Measured: normalized growth

COc1cc(C(=O)Oc2c(Cl)cc(Cl)cc2C=Nc2ccc([N+](=O)[O-])cc2C#N)cc(OC)c1OC
active: locus YDL214C, strain PRR2, stronger effect = lower value 0.56 | locus YDR477W, strain SNF1, stronger effect = lower value 0.598 | locus YER123W, strain YCK3, stronger effect = lower value 0.352 | locus YER133W, strain GLC7, stronger effect = lower value 0.553 | locus YFR019W, strain FAB1, stronger effect = lower value 0.593 | locus YGR040W, strain KSS1, stronger effect = lower value 0.622 | locus YGR052W, strain FMP48, stronger effect = lower value 0.508 | locus YGR092W, strain DBF2, stronger effect = lower value 0.302 | [2] 0.324 | locus YHR079C, strain IRE1, stronger effect = lower value 0.371 | locus YHR082C, strain KSP1, stronger effect = lower value 0.497 | locus YHR205W, strain SCH9, stronger effect = lower value 0.429 | locus YJL095W, strain BCK1, stronger effect = lower value 0.408 | locus YJL157C, strain FAR1, stronger effect = lower value 0.565 | locus YJR066W, strain TOR1, stronger effect = lower value 0.366 | locus YKL048C, strain ELM1, stronger effect = lower value 0.765 | locus YKL067W, strain YNK1, stronger effect = lower value 0.558 | locus YKL101W, strain HSL1, stronger effect = lower value 0.654 | locus YKL203C, strain TOR2, stronger effect = lower value 0.678 | locus YLR113W, strain HOG1, stronger effect = lower value 0.458 | locus YLR133W, strain CKI1, stronger effect = lower value 0.543 | locus YLR403W, strain SFP1, stronger effect = lower value 0.439 | locus YML070W, strain DAK1, stronger effect = lower value 0.544 | locus YMR205C, strain PFK2 (second series), stronger effect = lower value 0.59 | locus YNL020C, strain ARK1, stronger effect = lower value 0.503 | locus YNL183C, strain NPR1, stronger effect = lower value 0.465 | locus YNL307C, strain MCK1 (second series), stronger effect = lower value 0.5 | locus YOL136C, strain PFK27, stronger effect = lower value 0.492 | locus YOR061W, strain CKA2, stronger effect = lower value 0.439 | locus YOR119C, strain RIO1, stronger effect = lower value 0.549 | locus YOR231W, strain MKK1, stronger effect = lower value 0.46 | locus YPL031C, strain PHO85, stronger effect = lower value 0.572 | locus YPL153C, strain RAD53, stronger effect = lower value 0.581 | locus YPL204W, strain HRR25, stronger effect = lower value 0.548 | locus YPL256C, strain CLN2, stronger effect = lower value 0.431
inactive: locus YAR019C, strain CDC15, stronger effect = lower value 0.988 | locus YBL105C, strain PKC1, stronger effect = lower value 0.972 | locus YBR135W, strain CKS1, stronger effect = lower value 0.969 | locus YBR136W, strain MEC1, stronger effect = lower value 0.988 | locus YBR160W, strain CDC28, stronger effect = lower value 0.974 | locus YDL017W, strain CDC7, stronger effect = lower value 0.974 | locus YDL028C, strain MPS1, stronger effect = lower value 0.977 | [1] 0.987 | locus YDL108W, strain KIN28, stronger effect = lower value 0.982 | locus YDL132W, strain cdc53, stronger effect = lower value 0.967 | locus YDR052C, strain DBF4, stronger effect = lower value 0.989 | locus YDR054C, strain cdc34, stronger effect = lower value 0.968 | locus YDR226W, strain ADK1, stronger effect = lower value 0.978 | locus YFL009W, strain cdc4, stronger effect = lower value 0.961 | locus YFL029C, strain CAK1, stronger effect = lower value 0.983 | locus YFR003C, strain YPI1, stronger effect = lower value 0.975 | locus YFR028C, strain CDC14, stronger effect = lower value 0.973 | locus YIL147C, strain SLN1, stronger effect = lower value 0.979 | locus YJL128C, strain PBS2, stronger effect = lower value 0.928 | locus YJR016C, strain ILV3, stronger effect = lower value 0.986 | locus YJR066W, strain TOR1 (second series), stronger effect = lower value 0.812 | locus YKL193C, strain SDS22, stronger effect = lower value 0.965 | locus YMR001C, strain CDC5, stronger effect = lower value 0.98 | locus YMR277W, strain FCP1, stronger effect = lower value 0.97 | locus YNL006W, strain LST8, stronger effect = lower value 0.991 | locus YNL161W, strain CBK1, stronger effect = lower value 0.98 | locus YNL207W, strain RIO2, stronger effect = lower value 0.981 | locus YNL222W, strain SSU72, stronger effect = lower value 0.975 | locus YOL078W, strain AVO1, stronger effect = lower value 0.975 | locus YOR329C, strain SCD5, stronger effect = lower value 0.971 | locus YPL209C, strain IPL1, stronger effect = lower value 0.976 | locus YPR025C, strain CCL1, stronger effect = lower value 0.963 | locus YPR106W, strain ISR1, stronger effect = lower value 0.971 | locus YPR111W, strain DBF20, stronger effect = lower value 0.945 | strain NNK1, stronger effect = lower value 0.979 | strain TSCII, stronger effect = lower value 0.98

CCN(CC)CCCCCCCCOC(=O)c1cc(OC)c(OC)c(OC)c1
inactive: locus YAL040C, strain CLN3, stronger effect = lower value 1.01 | locus YDR363W, strain ESC2, stronger effect = lower value 1.01 | locus YER002W, strain NOP16, stronger effect = lower value 0.999 | [3] 1.01 | locus YNL175C, strain NOP13, stronger effect = lower value 1.01 | locus YNL197C, strain WHI3, stronger effect = lower value 1.02 | locus YNL224C, strain SQS1, stronger effect = lower value 0.985 | [4] 0.992 | locus YOR083W, strain WHI5 (second series), stronger effect = lower value 1.03

COc1cc(N=Cc2ccc3c(c2)OCO3)c(OC)cc1Cl
inactive: locus YAL013W, strain DEP1, stronger effect = lower value 1.01 | locus YBR229C, strain ROT2, stronger effect = lower value 1.01 | locus YCL061C, strain MRC1, stronger effect = lower value 1 | [1] 0.984 | locus YDR150W, strain NUM1, stronger effect = lower value 0.91 | locus YEL061C, strain CIN8, stronger effect = lower value 1.04 | [3] 0.994 | locus YGR229C, strain SMI1, stronger effect = lower value 1.01 | [2] 0.982 | locus YHR087W, strain rtc3, stronger effect = lower value 0.989 | locus YJR043C, strain POL32, stronger effect = lower value 1 | locus YJR075W, strain HOC1, stronger effect = lower value 0.983 | locus YLR039C, strain RIC1, stronger effect = lower value 0.97 | locus YLR058C, strain SHM2 (second series), stronger effect = lower value 1 | locus YLR085C, strain ARP6, stronger effect = lower value 1.04 | locus YLR262C, strain YPT6, stronger effect = lower value 0.99 | locus YML094W, strain GIM5, stronger effect = lower value 1.02 | locus YMR219W, strain ESC1, stronger effect = lower value 0.991 | locus YMR263W, strain SAP30, stronger effect = lower value 0.939 | locus YMR307W, strain GAS1, stronger effect = lower value 1.05 | locus YNL128W, strain TEP1, stronger effect = lower value 1.01 | locus YNL153C, strain GIM3, stronger effect = lower value 0.988 | locus YNL298W, strain CLA4 (second series), stronger effect = lower value 1.01 | [4] 1 | locus YNR030W, strain Alg12, stronger effect = lower value 1.01 | locus YPL055C, strain LGE1, stronger effect = lower value 0.998 | locus YPL241C, strain CIN2, stronger effect = lower value 1.02 | locus YPR135W, strain CTF4, stronger effect = lower value 0.973
